# Values without a mark were called inactive. Inconclusive results are not listed. Where a call stands in place of a potency, no number is given. Activity calls are given as the source filed them. Unless noted, the call rests on the fitted dose curve; in most records, active means well fitted curve in the direction sought with a large enough effect in the repeat runs; inconclusive means weak or mixed curves; inactive means no such curve, though single readings can be large; an effect the other way counts as inactive or inconclusive.
# Legend:
# [1] = target: Luciferin 4-monooxygenase (Photinus pyralis) (UniProt P08659); test: qHTS assay to identify small molecule inhibitors of firefly luciferase (AID 1224835); further: nearly all actives have a fitted effect of over 25% in size; further: potency means the concentration at half of the fitted maximal effect
# Method in brief: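 Inhibition of purified Photinus luciferase is measured by luminescence. Substrate levels (D-luciferin, ATP) sit at their KM values. Each compound is tested in a concentration series.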
# [2] = qHTS assay to identify small molecule agonists of the constitutive androstane receptor (CAR) signaling pathway - cell viability counter screen (AID 1224836); further: nearly all actives have a fitted effect of over 45% in size; further: potency means the concentration at half of the fitted maximal effect
# Method in brief: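 HepG2 cells stably carrying hCAR and a CYP2B6-2.2kb reporter; 15-concentration compounds plus PK11195 (final 0.75 uM), 23 hr at 37 C/5% CO2. Viability read by CellTiter-Fluor fluorescence.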
# [3] = qHTS assay to identify small molecule antagonists of the constitutive androstane receptor (CAR) signaling pathway - cell viability counter screen (AID 1224837); further: nearly all actives have a fitted effect of over 45% in size; further: potency means the concentration at half of the fitted maximal effect
# Method in brief: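 Fluorescence from CellTiter-Fluor served as the viability signal. Human hepatoma HepG2 cells stably bearing hCAR and CYP2B6-2.2kb received compound plus CITCO (50 nM final) for 23 hr.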
# [4] = target: Nuclear receptor subfamily 1 group I member 3 (Homo sapiens) (UniProt Q14994); test: qHTS assay to identify small molecule antagonists of the constitutive androstane receptor (CAR) signaling pathway (AID 1224838);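 further: HepG2 cells stably expressing hCAR with CYP2B6 luciferase reporter stimulated by CITCO; nearly all actives have a fitted effect of over 40% in size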; further: potency means the concentration at half of the fitted maximal effect
# Method in brief: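 Quantitative HTS in double-stable HepG2-CYP2B6-hCAR cells. After 4 h plating, cells get compound (15 concentrations) and CITCO at 50 nM final, incubate 24 h at 37 C, then ONE-Glo luminescence is read.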
# [5] = qHTS assay to identify small molecule antagonists of the estrogen related receptor signaling pathway with the pleiotropic PPARgamma coactivator (PGC) from Tox21 10K library - cell viability counter screen (AID 1224840; active means well fitted cell-killing curve with a large enough effect in the repeat runs, not every such curve was filed as active; further: nearly all actives have a fitted effect of over 40% in size; further: potency means the concentration at half of the fitted maximal effect)
# Method in brief: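 Compounds in DMSO, alongside positive and negative controls, were pinned onto PGC/ERR cells (2,000 per well). Exposure lasted 17.5 hours at 37 C, followed by a 30-minute CellTiter-Fluor incubation and fluorescence reading.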
# [6] = qHTS assay to identify small molecule antagonists of the estrogen related receptor signaling pathway with the pleiotropic PPARgamma coactivator (PGC) from Tox21 10K library (AID 1224841; call rule not given here; further: actives are mostly falling curves and most rising ones were filed inactive; nearly all actives have a fitted effect of over 50% in size)
# Method in brief: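 Compound exposure ran 18 hours at 37 C in PGC/ERR cells (2,000/well) that had first rested 6 hours in a 37 C/5% CO2 incubator. Luciferase activity was then detected with One-Glo after a 30-minute room-temperature step.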
# [7] = qHTS assay to identify small molecule agonists of the estrogen related receptor signaling pathway with the pleiotropic PPARgamma coactivator (PGC) from Tox21 10K library (AID 1224842); further: nearly all actives have a fitted effect of over 15% in size
# Method in brief: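 Luminescence from One-Glo (30 min, room temperature) measured after PGC/ERR cells had 18 h at 37 C with pinned compound (23 nL in DMSO). Cells had been seeded at 2,000 per well and pre-incubated 6 h.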
# [8] = target: Thyrotropin receptor (Homo sapiens) (UniProt P16473); test: qHTS assay to identify small molecule agonists of the thyroid stimulating hormone receptor (TSHR) signaling pathway (AID 1224843; calls by dose curve; further: nearly all actives have a fitted effect of over 45% in size)
# Method in brief: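 Screening of the Tox21 10K collection used HEK293 cells engineered with TSHR at 800 cells per well. After a 30-min room-temperature compound exposure, HTRF cAMP reagents were added and fluorescence recorded 1 h later.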
# [9] = qHTS assay to identify small molecule agonists of H2AX (AID 1224845; active means well fitted activation curve with a large enough effect in the signal ratio in the repeat runs, not every such curve was filed as active; the % refers to the signal ratio)
# Method in brief: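 Phospho-H2AX Ser139 measured by HTRF (ex 320 nm; em 665 and 620 nm) after 24 hr antibody incubation. Compounds, 15 concentrations, 0.76% DMSO, were applied to CHO-K1 cells for 3hr at 37C before lysis.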
# [10] = qHTS assay to identify small molecule agonists of H2AX - cell viability counter screen (AID 1224847; calls by dose curve; further: nearly all actives have a fitted effect of over 30% in size; further: potency means the concentration at half of the fitted maximal effect;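 on activity change, negative = cytotoxicity: wild-type CHO-K1 cells; top concentration of the series differs between compounds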)
# Method in brief: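 CHO-K1 cells plated overnight at 37C, then exposed 3 h at 37C to compounds at 15 concentrations (0.76% DMSO final). Viability by CellTiter-Glo luminescence after 30 min at room temperature.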
# [11] = qHTS assay to identify small molecule antagonists of the estrogen related receptor (ERR) signaling pathway from Tox21 library (AID 1224848); further: nearly all actives have a fitted effect of over 50% in size; further: potency means the concentration at half of the fitted maximal effect
# Method in brief: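 Antagonist-mode screen of the Tox21 10K library in an NTP-provided ERR reporter cell line; 18 h compound exposure at 37 C, luminescence measured with ONE-Glo.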
# [12] = qHTS assay to identify small molecule agonists of the estrogen related receptor (ERR) signaling pathway from Tox21 library (AID 1224849; calls by dose curve; further: nearly all actives have a fitted effect of over 15% in size); conditions: ERR reporter cell line, ONE-Glo luciferase, 18 h
# Method in brief: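 We plated ERR reporter cells, waited 6 h, added compounds in DMSO by pin tool and incubated them 18 h at 37 C. ONE-Glo was then added and luminescence read after 30 min.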
# [13] = qHTS RealTime-Glo MT Cell Viability Assay in HepG2 cells - 24 hour (AID 1224867); further: nearly all actives have a fitted effect of over 50% in size; further: potency means the concentration at half of the fitted maximal effect
# Method in brief: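 Cell number in HepG2 cultures estimated from NanoLuc luminescence generated by metabolic reduction of a prosubstrate by living cells. The homogeneous, nonlytic format allowed repeated reads at 0, 8, 16, 24, 32 and 40 h of compound exposure.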
# [14] = qHTS RealTime-Glo MT Cell Viability Assay in HEK293 cells - 32 hour (AID 1224868); further: nearly all actives have a fitted effect of over 50% in size; further: potency means the concentration at half of the fitted maximal effect; on activity change, negative = cytotoxic: top concentration of the series differs between compounds
# Method in brief: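 Homogeneous bioluminescent viability format in HEK293 cells (600 cells/well). Following 5 h at 37 C/5% CO2, 23 nL compound was pintooled; the signal was measured repeatedly during 40 h incubation.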
# [15] = A CellTox Green Cytotoxicity Assay to monitor cytotoxicity in HEK293 cells - 0 hour (AID 1224869); further: nearly all actives have a fitted effect of over 50% in size
# Method in brief: (§1)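 Each value comes from one timepoint of a single continuous run in which HEK293 cells with CellTox Green were exposed to compound for up to 40 h at 37 C, dye fluorescence rising with cell death.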
# [16] = qHTS RealTime-Glo MT Cell Viability Assay in HepG2 cells - 40 hour (AID 1224870); further: nearly all actives have a fitted effect of over 50% in size; further: potency means the concentration at half of the fitted maximal effect
# Method in brief: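 Real-time viability: cells seeded at 600 per well together with NanoLuc and cell-permeant prosubstrate, compounds added after 5 h incubation. Luminescence tracked at 0, 8, 16, 24, 32 and 40 h of exposure.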
# [17] = target: Nuclear receptor subfamily 1 group I member 3 (Homo sapiens) (UniProt Q14994); test: qHTS assay to identify small molecule agonists of the constitutive androstane receptor (CAR) signaling pathway (AID 1224839); further: nearly all actives have a fitted effect of over 15% in size; further: potency means the concentration at half of the fitted maximal effect;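 on activation: HepG2 cells stably carrying human CAR and a CYP2B6 luciferase reporter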
# Method in brief: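 HepG2 cells stably co-transfected with hCAR and a CYP2B6-2.2kb luciferase reporter; compounds at 15 concentrations with 0.75 uM PK11195 present. After 24 hr at 37 C, luciferase read by ONE-Glo luminescence.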
# [18] = A CellTox Green Cytotoxicity Assay to monitor cytotoxicity in HEK293 cells - 40 hour (AID 1224871); further: nearly all actives have a fitted effect of over 45% in size; further: potency means the concentration at half of the fitted maximal effect
# Method in brief: as §1
# [19] = qHTS assay to identify small molecule agonists of the hypoxia (HIF-1) signaling pathway - cell viability counter screen (AID 1224844; calls by dose curve; further: nearly all actives have a fitted effect of over 50% in size; further: potency means the concentration at half of the fitted maximal effect)
# Method in brief: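 Luminescent ATP content (CellTiter-Glo, 30 min, room temperature) served as the viability measure in HRE-bla ME-180 cells exposed to compounds for 17 hrs in low-serum medium (0.5% dialyzed FBS).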
# [20] = qHTS assay to identify small molecule agonists of the hypoxia (HIF-1) signaling pathway (AID 1224846; active means well fitted activation curve with a large enough effect in the signal ratio in the repeat runs, not every such curve was filed as active; the % refers to the signal ratio)
# Method in brief: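 Measured by blue/green FRET after loading CCF4-AM: beta-lactamase expressed from a hypoxia response element in ME-180 cells. Test agents were delivered in DMSO and left 17 hrs; cells had been plated 5 hrs earlier in low-serum (0.5% dialyzed FBS) medium.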
# Sequence of Thyrotropin receptor (Homo sapiens) (P16473 whole entry, looked up): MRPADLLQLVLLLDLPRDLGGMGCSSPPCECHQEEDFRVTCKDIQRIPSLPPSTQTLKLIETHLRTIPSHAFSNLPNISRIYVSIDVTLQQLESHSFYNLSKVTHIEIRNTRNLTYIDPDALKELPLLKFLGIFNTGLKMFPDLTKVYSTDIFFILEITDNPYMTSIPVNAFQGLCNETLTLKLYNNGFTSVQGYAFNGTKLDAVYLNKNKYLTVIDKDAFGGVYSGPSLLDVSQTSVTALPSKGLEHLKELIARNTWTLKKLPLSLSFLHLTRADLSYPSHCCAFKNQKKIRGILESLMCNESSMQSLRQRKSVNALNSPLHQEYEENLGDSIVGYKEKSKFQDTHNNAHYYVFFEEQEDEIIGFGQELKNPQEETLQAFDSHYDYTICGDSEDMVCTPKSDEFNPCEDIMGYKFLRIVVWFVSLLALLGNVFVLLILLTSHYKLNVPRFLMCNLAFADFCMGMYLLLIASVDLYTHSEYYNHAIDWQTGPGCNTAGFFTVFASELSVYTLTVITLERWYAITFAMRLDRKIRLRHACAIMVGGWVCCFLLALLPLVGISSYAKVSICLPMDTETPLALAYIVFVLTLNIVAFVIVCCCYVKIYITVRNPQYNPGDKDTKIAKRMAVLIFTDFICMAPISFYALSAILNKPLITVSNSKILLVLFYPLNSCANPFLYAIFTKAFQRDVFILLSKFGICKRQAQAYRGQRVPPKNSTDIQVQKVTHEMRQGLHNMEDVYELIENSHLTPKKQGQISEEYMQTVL
# Sequence of Luciferin 4-monooxygenase (Photinus pyralis) (P08659 whole entry, looked up): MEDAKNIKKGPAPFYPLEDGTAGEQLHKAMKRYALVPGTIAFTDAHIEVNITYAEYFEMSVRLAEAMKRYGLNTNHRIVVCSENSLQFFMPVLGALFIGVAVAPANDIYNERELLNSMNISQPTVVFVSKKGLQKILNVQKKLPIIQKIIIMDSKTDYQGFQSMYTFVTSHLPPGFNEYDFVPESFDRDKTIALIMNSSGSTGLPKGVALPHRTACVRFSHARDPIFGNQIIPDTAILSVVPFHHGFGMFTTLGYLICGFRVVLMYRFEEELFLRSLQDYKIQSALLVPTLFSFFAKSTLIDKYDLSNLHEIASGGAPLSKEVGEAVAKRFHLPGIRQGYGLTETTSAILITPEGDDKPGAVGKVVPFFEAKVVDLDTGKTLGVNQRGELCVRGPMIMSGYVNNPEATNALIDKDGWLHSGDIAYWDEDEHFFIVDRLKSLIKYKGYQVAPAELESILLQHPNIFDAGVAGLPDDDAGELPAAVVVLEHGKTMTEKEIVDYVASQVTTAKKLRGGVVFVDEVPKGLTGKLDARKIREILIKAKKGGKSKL
# Sequence of Nuclear receptor subfamily 1 group I member 3 (Homo sapiens) (Q14994 whole entry, looked up): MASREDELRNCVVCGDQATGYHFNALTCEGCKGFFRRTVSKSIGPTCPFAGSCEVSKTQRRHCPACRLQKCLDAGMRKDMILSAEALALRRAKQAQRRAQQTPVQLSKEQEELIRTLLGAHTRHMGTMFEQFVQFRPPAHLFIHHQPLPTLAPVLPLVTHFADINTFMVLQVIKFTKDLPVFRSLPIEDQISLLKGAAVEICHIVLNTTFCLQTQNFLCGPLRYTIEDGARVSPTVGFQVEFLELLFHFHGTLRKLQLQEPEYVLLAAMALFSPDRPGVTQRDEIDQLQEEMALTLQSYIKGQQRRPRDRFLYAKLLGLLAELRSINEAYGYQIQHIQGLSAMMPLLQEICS
smiles,measurement,setting,value
CN1CCN2c3ccccc3Cc3ccccc3C2C1 (configuration not stated),Potency,[1],inactive
same,Potency,[2],inactive
same,Potency,[3],inactive
same,Potency,[4],inactive
same,Potency,[5],inactive
same,Potency,[6],inactive
same,Potency,[7],inactive
same,Potency,[8],inactive
same,Potency,[9],inactive
same,Potency,[10],inactive
same,Potency,[11],inactive
same,"activity change, positive = activation",[12]; at 42.5 µM (top of the series),-10.4%
same,Potency,[13],inactive
same,Potency,[14],inactive
same,Potency,[15],inactive
same,Potency,[16],inactive
C#C[C@]1(OC(C)=O)CC[C@H]2[C@@H]3CCC4=C/C(=N/O)CC[C@@H]4[C@H]3CC[C@@]21CC,Potency,[1],inactive
same,Potency,[2],inactive
same,Potency,[3],inactive
same,Potency,[4],inactive
same,Potency,[17],inactive
same,Potency,[5],inactive
same,"activity change, positive = activation",[12]; at 42.5 µM (top of the series),-41.4%
same,Potency,[13],inactive
same,Potency,[15],inactive
same,Potency,[16],inactive
same,Potency,[18],inactive
O=C(O)c1cc(O)c2ccccc2c1O,Potency,[1],31.7 µM (active)
same,Potency,[2],21.7 µM (active)
same,Potency,[3],24.3 µM (active)
same,Potency,[4],38.6 µM (active)
same,Potency,[17],1.54 µM (active)
same,Potency,[5],30.6 µM (active)
same,Potency,[19],11 µM (active)
same,Potency,[10],50.5 µM (active)
same,Potency,[11],61.1 µM (active)
same,"activity change, positive = activation",[12]; at 92.4 µM (top of the series),-58.1%
same,Potency,[13],19.5 µM (active)
same,Potency,[14],43.6 µM (active)
same,Potency,[15],inactive
same,Potency,[16],21.9 µM (active)
same,Potency,[18],19.5 µM (active)
NC[C@H]1O[C@H](O[C@H]2[C@H](O[C@@H]3O[C@H](CO)[C@@H](O)[C@H]3O)C(O)[C@H](N)C[C@@H]2N)[C@H](N)[C@@H](O)[C@@H]1O (some centres not stated),"activity change, negative = inhibition",[1],6.81% [at 10.5 µM]
same,"viability change, negative = cytotoxic",[2],0.325% [at 8.39 µM]
same,"activity change, negative = cytotoxicity",[3],3.7% [at 8.39 µM]
same,"activity, negative = inhibition",[4],-13% [at 8.39 µM]
same,"viability change, negative = cytotoxic",[5],0.247% [at 8.39 µM]
same,activation,[8],-0.16% [at 8.39 µM]
same,"activity change, negative = cytotoxicity",[19],-1.39% [at 6.97 µM]
same,activation (H2AX phosphorylation),[9],-1.16% [at 14 µM]
same,activation,[20],-1.07% [at 7.01 µM]
same,"activity change, negative = cytotoxicity",[10],-3.49% [at 14 µM]
same,"activity change, negative = cytotoxicity",[13],-0.277% [at 6.97 µM]
same,"activity change, negative = cytotoxic",[14],4.84% [at 6.97 µM]
same,"activity change, negative = cytotoxic",[16],0.986% [at 6.97 µM]
same,cytotoxicity increase,[18],-12.4% [at 6.97 µM]
COC(C)=O,Potency,[1],inactive
same,Potency,[2],inactive
same,Potency,[3],inactive
same,Potency,[4],inactive
same,Potency,[17],inactive
same,Potency,[5],inactive
same,Potency,[19],inactive
same,Potency,[9],inactive
same,Potency,[20],inactive
same,Potency,[10],inactive
same,Potency,[13],inactive
same,Potency,[14],inactive
same,Potency,[15],inactive
same,Potency,[16],inactive
same,Potency,[18],inactive
Cc1ccc(C(C)C)cc2c(C)ccc1-2,Potency,[1],inactive
same,Potency,[2],inactive
same,Potency,[3],inactive
same,Potency,[4],inactive
same,Potency,[5],inactive
same,Potency,[6],inactive
same,Potency,[7],inactive
same,Potency,[8],inactive
same,Potency,[19],inactive
same,Potency,[9],inactive
same,Potency,[20],inactive
same,Potency,[10],inactive
same,Potency,[11],inactive
same,"activity change, positive = activation",[12]; at 42.5 µM (top of the series),-2.57%
same,Potency,[13],inactive
same,Potency,[14],inactive
same,Potency,[15],inactive
same,Potency,[16],inactive
Clc1nnc(Cl)c2ccccc12,Potency,[1],inactive
same,Potency,[2],inactive
same,Potency,[3],inactive
same,Potency,[4],inactive
same,Potency,[17],inactive
same,Potency,[5],inactive
same,Potency,[19],inactive
same,Potency,[20],inactive
same,Potency,[10],inactive
same,Potency,[13],inactive
same,Potency,[14],inactive
same,Potency,[15],inactive
same,Potency,[16],inactive
same,Potency,[18],inactive
CCCCOC(=O)CO,Potency,[1],inactive
same,Potency,[2],inactive
same,Potency,[3],inactive
same,Potency,[4],inactive
same,Potency,[17],inactive
same,Potency,[5],inactive
same,Potency,[19],inactive
same,Potency,[9],inactive
same,Potency,[20],inactive
same,Potency,[10],inactive
same,Potency,[13],inactive
same,Potency,[14],inactive
same,Potency,[15],inactive
same,Potency,[16],inactive

# — PubChem BioAssay (Tox21)
